The values that follow come from the supplement of paper PMC6555819.

The subject of this assay is VDR:RXRa (NR concentration 270 nM, RXRa partner concentration 90 nM). Description: PBM binding z-score (relative to random genomic background probes); higher = stronger binding; sequences stand for … in GC…GCGATTGACAGCGTAGAATGAAGG
As for the experimental part: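 Protein-binding microarray (Agilent 4x180K custom design, double-stranded 60-nt probes: 5' GC cap, 34-nt variable region, 24-nt constant primer region; full probe sequence given). Purified or IVT nuclear receptor:RXRα heterodimers (3:1 NR:RXRα, mostly 270:90 nM) or homodimers were incubated for 1 h in PBS with 2% milk and no ligand, then detected with Alexa488 antibodies. Fluorescence from o1-orientation probes (~5 replicates averaged) was converted to z-scores against 500 random hg19 background probes. Variable regions are seed direct-repeat (DR0–DR5) sites, all their single-nucleotide variants and half-site ablations.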
With GGAACGAGGGCACGTTGATAGCAGAGTTTGATGG, the PBM binding z-score is 0.909. The figure for AGAACGAGGGCACGCTTAGTTGATAGCAGAGTAG is 1.19; for ATCTCTAGGTAACCAAGTTCCGTGAATGCCGAAC it is 0.306; for GGCACGAGGGCATTCGAGTTGATAGCATGGCGAT it is 3.54. The figure for CAAACTAGGTCACGAAACGTCAAAGTCGAATGAC is 2.2; for CCTATTTGTTGACCATAAGGGCAACCGAAGCTCG it is 1.09; for CCTTACGGGTCACTACAGGTTATAGCATCGGAGT it is 4.06. In the case of CCAAACAGGTGAAAGGTAACTCAGTCTGGTACGC it was 0.991. CCGACTGGGACAAAGGTTACCATACTCAGTACGA registered a PBM binding z-score of 1.14. The figure for GCGACTGGGGTATCAGCAGGTTACCATAACTTAA is -0.202. In the case of CCCACTGGGCCAAAAAGGTCATTGATGCCGATAA it was 4.94; in that of TCTAGTTGGTCACGGAGGTCACACAAGACGGGTA, 5.67; in that of AGAATCAGGTTATACGTAGATCAGGGAAGAAAGT, 0.368. In the case of TCTTGTGGATCAAAGGTTAAGAAAGCCGAAGCCT it was 1.54; in that of TCATATAGGTACTACAGGTGAAAGTCGGCATCTA, 0.876.

As to CCTAGCAGGCCAATCTGTGTCACTCAAGGCTTGA, the PBM binding z-score is -0.331. In the case of TCTTGTAGCTCAAGCAGGTTAAGAAAGCCTGAGT it was -0.0447; in that of ACTAACGGGTCAACGAGGTTATAGCACGCGTATA, 7.41; in that of TCGAGTGGGTTAGTCGGGGCATTCAGCCAACATA, 2.25.

GGAACGAGGGCATTCGAGTTGACAGCATGGCGAT: the PBM binding z-score is 3.41. The figure for CGTCCAAGGTCTGCAGGTCAGTGAAAGCGACGTG is -0.117; for GGTGCTAGGTCAGGTTGGTCAGCTAACGGGTACG it is 1.25.

Turning to AGAATGAGGTTATAAGTAGATCAGGGAAGAAAGT, the PBM binding z-score worked out at 1.26.

Sequence CAAACGAGGGCATGAGTTGATAGCAAATGCCGAT had a PBM binding z-score of 1.58. For the sequence ATCGAAAGGTCGACGAGGTGACTATACACCGTTT, the PBM binding z-score stood at 5.95. In turn, ACTCGGAGCACAAAGGTCAGAGCTACGCCAGTGA had a PBM binding z-score of 3.58. The figure for GGAACGAGGGCATTTGAGTTGATAGCATGGCGAT is 4.22. The figure for GCTAGCAGGCCATTTGAGTCACTCAATGACGGGC is -0.568.

Regarding ATCTCTAGGTAAAGACAGTTCAGTGAATGCAAAT, the PBM binding z-score was 1.53. In the case of ATCTCTAGGTAAGACTAAGTTCAGTGAAGAACGC it was 1.7; in that of CATCCAAGGTCAGCAGGTCAGTGAAAGCGACGTG, 4.18; in that of CCAATTAGTTGACCATAAGGGCAACCGAAGCTCG, 0.678. The sequence GCTAGCCGGCCATTTGGGTCACTCAATGACGGGC showed a PBM binding z-score of 0.203. AGAACGAGGGCACGCTGAGTTGATAGAAGAGTAG returned a PBM binding z-score of 2.26. In the case of ATACCAAGGTGCTCGTGAGGTCGTTGATACTAAC it was 2.34; in that of CCGAGTAGGTTATGGGTCATTCAGGCAACGGTGA, 2.67.

With TTACCAAGGTGGAGGTCGTTGATCCCTCTGTAGA, the PBM binding z-score is 1.65.

TCTAGTTGGACAAAGGTCACACACTCGAAATGCG: the PBM binding z-score turned out to be 5.09. TCTGCTAGGTCAAGGATGGTCAGCTAATCTGCTA displayed a PBM binding z-score of 1.18. The figure for CCTACTGGTCCAAAGGTCATTGATTCCAATGCTC is 4.83.
